Measurements as given in PubChem BioAssay (Tox21).
Where “and” joins values, the source holds several entries; their conditions need not be identical. Equal values may be shown once. Inconclusive results are not listed. More than one record can exist for a structure, and the calls need not agree. Calls of active or inactive are those of the source. Unless noted, calls come from the whole dose curve; as a rule, active = well fitted curve in the direction sought with a large enough effect in the repeat runs; inconclusive = weak or mixed curves; inactive = no such curve, though single readings can be large; an effect the other way counts as inactive or inconclusive.

Legend:
[1] = qHTS assay for small molecule agonists of the p53 signaling pathway (AID 651631; calls by dose curve; note: nearly all actives have a fitted effect of over 15% in size; note: potency is the fitted concentration of half-maximal effect)
Procedure, shortened: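 HCT-116 cells carrying a beta-lactamase reporter under p53 response elements were dosed with compound for 16 h at 37 °C. LiveBLAzer B/G FRET substrate was then added for 2 h at room temperature, and fluorescence intensity was read to detect pathway agonism.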

[2] = qHTS assay for small molecules that induce genotoxicity in human embryonic kidney cells expressing luciferase-tagged ATAD5 (AID 651632); note: nearly all actives have a fitted effect of over 15% in size; note: potency is the fitted concentration of half-maximal effect
Procedure, shortened: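 Cells were seeded at 2,000 per well, dosed with compound, and incubated 16 hr at 37C in 5% CO2. Luciferase activity was then quantified after a 30 min room-temperature incubation with Amplite.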

[3] = qHTS assay for small molecule agonists of the p53 signaling pathway - cell viability (AID 651633; calls by dose curve; note: nearly all actives have a fitted effect of over 30% in size; note: potency is the fitted concentration of half-maximal effect)
Procedure, shortened: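 Viability counter-read: CellTiter-Glo luminescence (30 min, room temperature) in the same p53RE-bla plates. These plates had been exposed to compounds for 16 h at 37 C.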

[4] = qHTS assay for small molecules that induce genotoxicity in human embryonic kidney cells expressing luciferase-tagged ATAD5 - cell viability (AID 651634; calls by dose curve; note: nearly all actives have a fitted effect of over 25% in size; note: potency is the fitted concentration of half-maximal effect)
Procedure, shortened: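 Cells (HEK293T, luciferase-tagged ATAD5) are seeded at 2,000 per well, dosed with compound or DMSO vehicle, and incubated 15.5 hr at 37C and 5% CO2. CellTiter-Fluor is added for 30 min before fluorescence is measured.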

[5] = qHTS assay to test for compound auto fluorescence at 590 nm (red) in HepG2 cells (AID 720674)
Procedure, shortened: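 Red autofluorescence (Ex/Em 540/590 nm, Rose Bengal sodium equivalents) was measured in HepG2 cells, 2,000 per well in MEM plus 10% FBS, plated overnight at 37 C. Readings were taken 1 hr after adding 23 nL compound or DMSO, at 37 C and 5% CO2.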

[6] = qHTS assay to test for compound auto fluorescence at 535 nm (green) in HepG2 cells (AID 720675)
[7] = qHTS assay to test for compound auto fluorescence at 460 nm (blue) in HEK293 cells (AID 720678)
Procedure, shortened: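 Intrinsic compound fluorescence is recorded in live HEK293 cultures after overnight incubation at 37C, 5% CO2, using excitation 405 nm and emission 460 nm. Values are referenced to triamterene.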

[8] = qHTS assay to test for compound auto fluorescence at 535 nm (green) in HEK293 cells (AID 720680)
[9] = qHTS assay to test for compound auto fluorescence at 460 nm (blue) in HEK293 cell free culture (AID 720681)
Procedure, shortened: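 Blue fluorescence (Ex 405/Em 460 nm, triamterene-equivalent) was read immediately after pin transfer of compound or DMSO into medium (DMEM, 10% FBS) without cells.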

[10] = qHTS assay to test for compound auto fluorescence at 590 nm (red) in HEK293 cell free culture (AID 720683)
Procedure, shortened: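 Red-channel autofluorescence of compounds in culture medium (DMEM, 10% FBS), no cells, measured at 540/590 nm. Rose Bengal sodium is the reference fluorophore for equivalence.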

[11] = qHTS assay to test for compound auto fluorescence at 590 nm (red) in HepG2 cell free culture (AID 720684)
Procedure, shortened: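 No cells present: MEM + 10% FBS only. Compound pinned in, red label read (540/590 nm). Activity = fluorescence equivalent to Rose Bengal sodium.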

[12] = qHTS assay to test for compound auto fluorescence at 460 nm (blue) in HepG2 cell free culture (AID 720685)
Procedure, shortened: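 Cell-free plates of MEM plus 10% FBS received 23 nL compound or DMSO vehicle; blue-channel (405/460 nm) intensity scored against triamterene as reference fluorophore.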

[13] = qHTS assay to test for compound auto fluorescence at 535 nm (green) in HepG2 cell free culture (AID 720686)
[14] = qHTS assay to test for compound auto fluorescence at 460 nm (blue) in HepG2 cells (AID 720687)
Procedure, shortened: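 Blue-channel autofluorescence (Ex/Em 405/460 nm, triamterene-equivalent) was measured after 1 hr compound exposure at 37 C, 5% CO2. Cells were HepG2, plated overnight at 37 C in MEM plus 10% FBS.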

[15] = qHTS assay to test for compound auto fluorescence at 590 nm (red) in HEK293 cells (AID 720679)
Procedure, shortened: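 Red autofluorescence, HEK293 cells: 2,000 cells/well; attach 4-5 hr 37C; add 23 nL cpd or DMSO; incubate o/n 37C 5% CO2; read Ex540/Em590; Rose Bengal sodium reference.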

[16] = qHTS assay to test for compound auto fluorescence at 535 nm (green) in HEK293 cell free culture (AID 720682)
Procedure, shortened: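 Green-label autofluorescence (485 nm excitation, 535 nm emission) measured on compound added to cell-free culture medium (DMEM, 10% FBS). Output is expressed relative to fluorescein.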

[17] = target: Glucocorticoid receptor (Homo sapiens) (UniProt P04150); experiment: qHTS assay to identify small molecule agonists of the glucocorticoid receptor (GR) signaling pathway (AID 720691; active = well fitted activation curve with a large enough effect in the signal ratio in the repeat runs, not every such curve was filed as active; the % refers to the signal ratio); details: GR-bla HeLa, beta-lactamase reporter ratio, 18 h; activation: at 62.4 µM (top of the series)
Procedure, shortened: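 Steps: seed GR-bla HeLa cells, incubate 4 h at 37 C/5% CO2; pin-transfer DMSO-dissolved compounds; incubate 18 h at 37 C; add LiveBLAzer B/G FRET substrate; after 2 h at room temperature, measure fluorescence.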

[18] = qHTS assay for small molecule disruptors of the mitochondrial membrane potential - cell viability (AID 720634; calls by dose curve;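 note: human HepG2 liver cancer cells; nearly all actives have a fitted effect of over 20% in size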)
Procedure, shortened: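 Cytotoxicity was measured by ATP quantitation in HepG2 wells that had first been treated with compound for 1 hr and stained with m-MPI dye; CellTiter-Glo incubation was 30 min at room temperature.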

[19] = qHTS assay for small molecule disruptors of the mitochondrial membrane potential (AID 720635); note: potency is the fitted concentration of half-maximal effect
Procedure, shortened: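 Mitochondrial membrane potential tracked with Mito-MPS dye, red aggregates (ex 540/em 590 nm) against green monomers (ex 490/em 535 nm). Compound treatment 1 hr at 37C, dye 30 min in HepG2.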

[20] = target: Glucocorticoid receptor (Homo sapiens) (UniProt P04150); experiment: qHTS assay to identify small molecule antagonists of the glucocorticoid receptor (GR) signaling pathway (AID 720692; active = well fitted inhibition curve with a large enough effect in the signal ratio in the repeat runs, not every such curve was filed as active; the % refers to the signal ratio)
Procedure, shortened: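 Antagonism was scored as loss of dexamethasone-driven (5 nM final) reporter signal in HeLa cells bearing a glucocorticoid response element–beta-lactamase construct, after 18 h compound exposure at 37 C and 2 h FRET substrate loading.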

Measured: Potency

Sequence of Glucocorticoid receptor (Homo sapiens) (P04150 whole entry, looked up): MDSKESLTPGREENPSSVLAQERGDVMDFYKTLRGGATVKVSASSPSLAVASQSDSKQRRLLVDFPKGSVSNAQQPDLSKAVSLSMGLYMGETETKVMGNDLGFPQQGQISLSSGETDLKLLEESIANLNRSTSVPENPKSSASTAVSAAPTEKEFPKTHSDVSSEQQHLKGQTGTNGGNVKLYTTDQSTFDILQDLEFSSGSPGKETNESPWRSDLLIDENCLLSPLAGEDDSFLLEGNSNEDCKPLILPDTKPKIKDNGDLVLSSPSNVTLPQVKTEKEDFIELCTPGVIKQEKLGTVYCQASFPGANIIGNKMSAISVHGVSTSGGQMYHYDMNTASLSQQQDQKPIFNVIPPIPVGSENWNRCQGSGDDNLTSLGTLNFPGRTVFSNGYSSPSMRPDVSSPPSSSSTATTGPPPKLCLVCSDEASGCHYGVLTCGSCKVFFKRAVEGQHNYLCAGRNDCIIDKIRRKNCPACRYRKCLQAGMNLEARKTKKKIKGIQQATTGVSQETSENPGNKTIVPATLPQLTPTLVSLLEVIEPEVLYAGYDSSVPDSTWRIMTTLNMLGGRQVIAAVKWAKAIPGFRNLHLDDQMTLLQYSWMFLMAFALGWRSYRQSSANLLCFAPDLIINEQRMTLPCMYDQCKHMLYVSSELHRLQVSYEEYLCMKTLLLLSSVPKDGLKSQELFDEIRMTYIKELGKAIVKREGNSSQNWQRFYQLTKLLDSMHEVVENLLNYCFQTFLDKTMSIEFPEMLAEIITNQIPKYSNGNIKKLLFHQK

C=CC(=O)OCC(CO)(COCC(COC(=O)C=C)(COC(=O)C=C)COC(=O)C=C)COC(=O)C=C
inactive: [5] | [6] | [7] | [8] | [9] | [10] | [11] | [12] | [13] | [14]
active: [1] 67.8 µM | [2] 2.4 µM | [3] 2.7 µM | [4] 7.6 µM

CCCCCCCCCCCCCCCS(=O)(=O)Oc1ccccc1
inactive: [1] | [2] | [3] | [4] | [5] | [6] | [7] | [15] | [8] | [9] | [16] | [10] | [11] | [12] | [13] | [14] | [17]

Clc1ccc2cc3ccccc3cc2c1
inactive: [2] | [3] | [18] | [5] | [6] | [7] | [15] | [8] | [9] | [10] | [11] | [12] | [13]
active: [1] 54.4 µM

CC(=O)N1CCN(c2ccc(OC[C@H]3CO[C@](Cn4ccnc4)(c4ccc(Cl)cc4Cl)O3)cc2)CC1
inactive: [1] | [2] | [18] | [5] | [6] | [7] | [8] | [9] | [16] | [10] | [11] | [12] | [13] | [14] | [17] | [20]
active: [19] 4.86 µM
inactive and 61.1 µM (active): [3]

CCCC/C=C/CCCCO
inactive: [1] | [2] | [3] | [18] | [5] | [6] | [7] | [8] | [9] | [16] | [10] | [11] | [13] | [14] | [17] | [20]

CCC(C)(C)C1CCCCC1OC(C)=O (stereo not given)
inactive: [1] | [2] | [3] | [18] | [5] | [6] | [7] | [15] | [8] | [9] | [16] | [10] | [11] | [12] | [14]

O=C1c2ccccc2Cc2ccccc21
active: [19] 12.3 µM
inactive: [1] | [2] | [3] | [18] | [5] | [6] | [7] | [15] | [8] | [9] | [16] | [10] | [11] | [13] | [14]
